Compound activity deposited in PubChem BioAssay by several laboratories.
PfM18AAP inh-1: PfM18AAP inhibitors, malaria aminopeptidase, primary screen, biochemical, QFRET, recombinant enzyme | M18 aspartyl aminopeptidase (Plasmodium falciparum 3D7) | inhibition, % at 7.35 µM | H-Glu-NHMec fluorogenic cleavage | 290,000 compounds, 1.2% hits;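 active = inhibition above the campaign mean inhibition over all tested compounds plus 3 SD, cut at about 28% in these data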;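 also: 0% = plate median of test compound wells and 100% = 2 mM ZnCl2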
beta cell repl: inducers of MIN6 beta-cell proliferation, primary screen, ATP luminescence, uHTS. AID 2380, 2010. MIN6 cells proliferation, ATPlite luminescence, 48 h; cells starved in 0.2% serum; 100% = growth in 10% serum. 330,000 compounds, 0.29% hits. proliferation, % at 10 µM;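 active = compounds whose signal lies at least 3.5 SD above the mean of all wells on their plate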;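 also: 0% = DMSO-treated cells in low-serum medium and 100% = 10% serum control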
GASC-1 inh: inhibitors of GASC-1 histone demethylase, primary screen, biochemical, fluorescence, DELFIA europium; 330,000 compounds, 0.069% hits; GST-JMJD2C(1-420) H3K9me3 demethylation; Lysine-specific demethylase 4C (Homo sapiens), Q9H3R0; AID 2099, 2009; inhibition, % at 2.35 µM;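 active = more than half of a compound's replicate wells show inhibition beyond 50%, single wells judged on their own value; inconclusive = some, but no more than half, of replicates pass 50% inhibition; inactive = no replicate passes 50% inhibition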;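 also: signal counts dimethyl H3K9 product captured on neutravidin plate; 0% = median of DMSO wells and 100% = 0.3 times that DMSO median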
Target sequence (Q9H3R0 1-420 limits assumed): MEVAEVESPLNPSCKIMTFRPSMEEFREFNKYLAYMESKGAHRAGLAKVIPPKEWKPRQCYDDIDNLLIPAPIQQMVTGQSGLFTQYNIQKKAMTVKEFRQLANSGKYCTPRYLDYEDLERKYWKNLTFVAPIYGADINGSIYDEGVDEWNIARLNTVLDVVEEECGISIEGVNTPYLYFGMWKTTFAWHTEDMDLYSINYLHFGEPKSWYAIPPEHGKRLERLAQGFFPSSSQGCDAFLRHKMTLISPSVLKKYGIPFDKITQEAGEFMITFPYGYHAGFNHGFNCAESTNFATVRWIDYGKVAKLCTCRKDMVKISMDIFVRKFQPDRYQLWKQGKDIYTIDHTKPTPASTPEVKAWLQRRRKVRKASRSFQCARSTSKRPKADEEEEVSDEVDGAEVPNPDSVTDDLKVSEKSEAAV
SMARCA2 activ: SMARCA2 (BRM) function activators, primary screen, cell-based, luminescence, high throughput. 370,000 compounds, 1% hits. MG213 cells, MMTV-luciferase reporter, dexamethasone, overnight. AID 652017, 2013. activation, % at 9.1 µM; in the data active = activation above about 7.8%;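 also: 0% = vehicle wells and 100% = reference activator wells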
Exocytosis inh: LAMP-1 surface exposure blockers, TALL-104 cells – cell-based, flow cytometry, MLPCN library, primary screen; TALL-104 LAMP-1 surface exposure; cells stimulated with thapsigargin and PMA; inhibition, % at 10 µM; 360,000 compounds, 0.66% hits; AID 651702, 2012;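 active = inhibition above about 55%, limit read from the data; inconclusive = no clear call, values can overlap the other calls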
ALR inh: inhibitors of human ALR sulfhydryl oxidase, primary screen, biochemical, H2O2 detection, HRP-luminol luminescence, single point; FAD-linked sulfhydryl oxidase ALR (Homo sapiens), P55789; purified ALR, DTT oxidation; inhibition, % (no concentration beside the values); 290,000 compounds, 3.8% hits; AID 485317, 2010;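 active = mean replicate inhibition above about 79%, with every replicate also reaching it, limit read from the data; inconclusive = only one of the two criteria met; inactive = mean below limit and not every replicate reaching it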
Target sequence (P55789 whole entry, looked up): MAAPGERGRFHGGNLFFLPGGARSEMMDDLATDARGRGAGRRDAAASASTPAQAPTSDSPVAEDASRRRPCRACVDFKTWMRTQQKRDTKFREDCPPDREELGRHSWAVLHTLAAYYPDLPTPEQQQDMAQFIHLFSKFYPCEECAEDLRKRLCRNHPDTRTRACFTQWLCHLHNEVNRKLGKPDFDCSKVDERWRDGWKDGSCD
PfM18AAP inh-2: PfM18AAP inhibitors, malaria aminopeptidase, confirmation, biochemical, QFRET, recombinant enzyme, triplicate. inhibition, % at 7.35 µM. 2,400 compounds, 28% hits. H-Glu-NHMec fluorogenic cleavage. shares compounds with PfM18AAP inh-1;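 active = mean inhibition over replicate wells above the hit cutoff set for the earlier primary screen, cut at about 29% in these data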;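 also: 0% = median of test compound wells and 100% = 2 mM ZnCl2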
CTSL1 confirm: cathepsin L1 inhibitors, retest, confirmation, counter-screen for PFM18AAP inhibitor project, biochemical, QFRET, triplicate. AID 2178, 2009. purified cathepsin L1, Z-Leu-Arg-MCA fluorescence. shares compounds with PfM18AAP inh-1. 2,400 tested, under 10 active. inhibition, % at 5.96 µM;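 active = average inhibition across replicates above the hit cutoff set in the earlier primary screen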;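 also: 0% = median of test compound wells and 100% = Z-Phe-Ala-diazomethylketone 1 µM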
Active calls of the source: *; ? = inconclusive; · = no result given. Most compounds without a hit are left out; they make up all but 5.4% or so of the library.

SMILES	PfM18AAP inh-1	beta cell repl	GASC-1 inh	SMARCA2 activ	Exocytosis inh	ALR inh	PfM18AAP inh-2	CTSL1 confirm
CN1CCc2nc(SCC(=O)Nc3cccc(F)c3)c(C#N)c(-c3cccs3)c2C1	6	-4	3	-1	2	·	·	·
O=C(CSc1nnc(COc2ccccc2)n1-c1ccc(Cl)cc1)Nc1ccc(OCc2ccccc2)cc1	·	·	·	5	·	·	·	·
COC(=O)C1=C(C)N(Cc2cccc(C(F)(F)F)c2)C(=NCC2CC2)NC1c1ccccc1 (configuration not stated)	·	·	·	-6	·	·	·	·
CC(=O)c1c(O)cc(C)n(Nc2nc(C)cc(C)n2)c1=O	34*	-3	1	0	1	2	-28	2
COc1ccc(OC)c(-c2c3cc(O)c(=O)cc-3oc3cc(O)c(O)cc23)c1	45*	·	29	·	4	80*	26	4
COc1cc(/C=N/Nc2nc(C)nc3c2cnn3-c2ccccc2)ccc1O	33*	·	·	-4	12	·	-26	0
O=c1cc(-c2cccc(F)c2)oc2ccccc12	·	·	·	2	8	·	·	·
COc1cc([N+](=O)[O-])ccc1NC(=O)NNC(=O)c1sccc1C	53*	3	2	1	-2	5	45*	-2
O=C1C2CC=C(Cl)CC2C(=O)N1c1ncn[nH]1 (configuration not stated)	53*	1	-19	3	-1	-12	8	-6
CC(=O)c1ccc([C@H](O)[C@@H](C(=O)N(C)c2ccccc2)C2CC2)cc1	·	·	·	-2	·	·	·	·
CC(C)(C)c1ccc(O)c(N=Cc2cc3c(cc2[N+](=O)[O-])OCO3)c1	36*	-5	-18	3	1	-11	90*	1
CCNC(=S)Nc1ccc(Cl)cc1	14	1	-4	-2	-1	-4	·	·
NNc1nc2cc3c(cc2s1)OCCO3	52*	-2	2	-3	4	99*	9	-5
C=CCN(c1ccccc1)S(=O)(=O)c1cccc(C(=O)Nc2nnc(SCC)s2)c1	2	-2	-2	-1	1	67	·	·
CCN(C(=O)COC(=O)c1ccc(Sc2ncn[nH]2)c([N+](=O)[O-])c1)c1ccccc1C	·	·	·	-3	·	·	·	·
Oc1ccc(/C=N/N=C/c2ccc(O)c(O)c2)cc1O	81*	-3	6	-1	4	99*	76*	6
O=C(/C(=N/N=C/c1ccc(O)c(O)c1)c1ccccc1)c1ccccc1	48*	0	-10	-3	0	·	30*	3
COC(=O)c1c(C)[nH]c(C(=O)CSc2nnnn2-c2ccccc2)c1C	19	-2	-4	1	4	-6	·	·
Cc1cccc(C)c1-n1c(C)cc(/C=N\Nc2ccc([N+](=O)[O-])cn2)c1C	51*	-5	5	1	-1	-3	-24	3
CC(C)CC(=O)N1CCc2cc(S(=O)(=O)N(C)Cc3ccco3)ccc21	·	·	·	-4	·	·	·	·
Cc1cc(OCC(=O)Nn2cnnc2)ccc1Br	56*	-1	3	·	0	47	59*	-7
COc1cc(/C=N/Nc2cc(C)nc(NS(=O)(=O)c3ccccc3)n2)ccc1O	32*	2	-14	3	6	72	-23	-6
O=C(O)c1cccc(Nc2nc(-c3cc4ccccc4oc3=O)cs2)c1	8	-2	8	4	5	0	·	·
CCOc1ccccc1NC(=O)Nn1cnnc1	60*	0	-6	-2	-2	-3	44*	-11
CC(=O)Nc1ccc(-n2nnnc2SCC(=O)NC2CCCC2)cc1	-2	-3	3	4	-2	-1	·	·
SMILES	PfM18AAP inh-1	beta cell repl	GASC-1 inh	SMARCA2 activ	Exocytosis inh	ALR inh	PfM18AAP inh-2	CTSL1 confirm
CC(NC(=O)c1sc2cc([N+](=O)[O-])ccc2c1Cl)C(C)(C)C (configuration not stated)	38*	-6	-44	1	1	-4	31*	2
OCCN1CCN(C(=S)c2ccc(Cl)c(Cl)c2)CC1	49*	-3	7	-2	-1	·	5	-5
Cc1cc(N/N=C/c2ccc(O)cc2O)nc(-c2ccccc2O)n1	52*	·	5	·	8	5	54*	-1
Cc1ccccc1/C=N/N1C(=O)CSC1=S	35*	1	-3	0	-4	31	-9	3
CC(C)c1cc(C(C)C)c(S(=O)(=O)N2CCCC(C(=O)N3CCN(Cc4ccccc4)CC3)C2)c(C(C)C)c1 (configuration not stated)	·	·	·	-2	·	·	·	·
CCOc1ccc2[nH]cc(C(=O)O)c(=O)c2c1	51*	-2	4	-2	-2	1	-36	1
N#Cc1c(-c2ccc(F)cc2)cc(-c2ccccc2)nc1SCC(=O)NCC(=O)O	51*	-2	17	-2	0	3	6	6
COc1ccc(C(C)c2cc3c(cc2OCC(=O)O)OCO3)cc1 (configuration not stated)	·	·	·	-4	·	·	·	·
Cc1cc(NN)nc(NS(=O)(=O)c2ccc(Cl)cc2)n1	37*	1	-6	0	-3	-7	22	-1
CN(C)c1cccc(O)c1	·	-1	6	-3	-1	26	·	·
O=C(NC(=S)Nc1ccc2c(c1)OCCO2)c1ccco1	3	-4	-2	7	0	-6	·	·
CC1CN(C(=O)C(C)N2CCN(c3ccccc3Cl)CC2)CC(C)O1 (configuration not stated)	-1	3	-7	-3	0	-2	·	·
O=C(Nn1cnnc1)c1ccc(F)c(S(=O)(=O)N2CCCCC2)c1	47*	5	-14	-3	2	-13	53*	2
Nc1nnc(SCC(=O)Nc2cccc(Cl)c2)s1	·	-3	·	-2	4	·	·	·
COc1ccc(CCNS(=O)(=O)c2c(C)n[nH]c2C)cc1	·	·	·	-3	·	·	·	·
CC(C)NC(=O)N(C)C[C@H]1OCCCC[C@@H](C)Oc2ccc(N(C)C)cc2C(=O)N([C@H](C)CO)C[C@@H]1C	·	·	·	0	3	·	·	·
O=C(c1cnn(C(=O)COc2ccccc2F)c1)c1cc(F)ccc1O	43*	1	4	-1	1	·	-15	-10
